Experimental data as given in PubChem BioAssay AID651636 (Sanford-Burnham Center for Chemical Genomics, 2012).
The campaign covered roughly 360,000 compounds. About 3,000 (0.83%) were called active. Many of the other results were omitted from the sample, so actives are more common in it than they were. Unmarked numbers belong to inactive results. Rule as the data show it: active = inhibition above about 38%; inactive = the rest.

The compounds below were run against G-protein coupled receptor 183 (Homo sapiens) (UniProt P32249) (assay: blockers of oxysterol-driven EBI2 arrestin signaling – cell-based, luminescence, 7a,25-OHC stimulation, uHTS, primary screen (AID 651636;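 also: enzyme fragment complementation signal reports receptor beta-arrestin coupling in cells; 0% = agonist plus DMSO wells and 100% = wells without agonist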)). Details: EBI2 beta-arrestin recruitment, 7a,25-OHC stimulated, at 5 µM, hits give high values.
Chain of G-protein coupled receptor 183 (Homo sapiens) (P32249 whole entry, looked up, the tested form may be a part): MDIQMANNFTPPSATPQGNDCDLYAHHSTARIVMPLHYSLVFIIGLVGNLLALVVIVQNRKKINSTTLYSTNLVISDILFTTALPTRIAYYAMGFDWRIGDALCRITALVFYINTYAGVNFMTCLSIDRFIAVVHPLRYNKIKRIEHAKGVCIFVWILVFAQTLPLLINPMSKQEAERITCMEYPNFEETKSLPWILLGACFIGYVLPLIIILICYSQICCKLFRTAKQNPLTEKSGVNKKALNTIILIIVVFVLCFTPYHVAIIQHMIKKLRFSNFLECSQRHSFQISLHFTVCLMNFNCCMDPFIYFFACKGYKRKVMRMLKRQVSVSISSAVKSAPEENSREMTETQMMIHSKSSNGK
`Clc1cccc(N=C2NN=C(c3ccc4c(c3)OCCO4)CS2)c1` was tested, and the inhibition was 49.5% (active).
For `CC(=O)c1ccc(NC(=O)CCc2nnc3ccc(NCc4ccco4)nn23)cc1`, the inhibition was -2.75%.
`CCn1c(=S)sc2c(=O)n(CC(=O)Nc3ccc(OC)cc3)c(C)nc21` gave an inhibition of 1.99%.
Compound `CCC1SC(CC)C(=O)N(CC(=O)NC2CCCCC2)C1=O` (stereo not drawn) has an inhibition of -0.813%.
`CCOC(=O)c1nn(-c2cccc(C)c2)cc1C(=O)c1ccccc1` was tested, and the inhibition was 11%.
`COc1ccc(S(=O)(=O)N2CCOCC2)cc1C(=O)NC1CCCCC1` gave an inhibition of 3.75%.
`COc1ccc(C(=O)CC(=O)c2ccc(C)cc2)c(O)c1` gave an inhibition of -3.66%.
`O=C(Cc1ccccc1Cl)N1CCN(c2ccccn2)CC1` showed an inhibition of 7.34%.
Work on `COC(=O)c1ccc(COC(=O)c2cnc(Cl)c(Cl)c2)cc1` yielded an inhibition of 4.66%.
In the case of `Cc1ccc2oc(=O)c3cnn(CC(=O)N(Cc4ccco4)C4CCCCC4)c3c2c1`, the inhibition was 86.2% (active).
For `Cc1ccc2oc(=O)c3cnn(CC(=O)N4CCCCCC4)c3c2c1`, the inhibition was 57.7% (active).
Work on `Cc1ccc(C(=O)NCC(=O)OCC(=O)NC2CCCCCCC2)cc1` yielded an inhibition of -2.06%.
`CCOC(=O)[C@]12CCCC=C1N(CCC1=CCCCC1)C(=O)[C@H](CC(=O)N1CCSCC1)C2` was tested, and the inhibition was 7.49%.
`CCCCNC(=S)N/N=C1\CCCCc2ccccc21` was tested, and the inhibition was 6.96%.
For `COc1ccc(OCC(=O)N2CCN(C(=O)c3cccs3)CC2)cc1`, the inhibition was 49.9% (active).
`O/N=C(\c1ccc2c(c1)OCCO2)C1CCCCC1` showed an inhibition of 4.5%.
`CN1CCCN(S(=O)(=O)c2ccc3c(c2)OCCO3)CC1` was tested, and the inhibition was -1.61%.
In the case of `O=C(C[C@H]1CC[C@@H](NC(=O)c2ccncc2)[C@@H](CO)O1)NCC1CC1`, the inhibition was -1.01%.
`COc1cccc(N(CC(=O)NC2CCCC2)C(=O)Cn2nnc(-c3ccc(C)cc3)n2)c1` showed an inhibition of 7.66%.
`COc1ccc(NC(=O)C[C@H]2C(=O)N(CCc3ccccc3)C[C@@H]2C)cc1` showed an inhibition of 2.26%.
`CSCCC(c1nnnn1Cc1ccccc1)N1CCN(C/C=C/c2ccccc2)CC1` (stereo not drawn) gave an inhibition of 19.1%.
In the case of `COC(=O)c1ccc(NC(=O)CSc2nnc(Cc3cccn3C)n2-c2ccc(F)cc2)cc1`, the inhibition was -2.09%.
`Cn1c(SCC(=O)OC2CCCCC2)nnc1-c1ccc(S(=O)(=O)N2CCCC2)cc1` was tested, and the inhibition was 0.352%.
For `COc1cccc(NC(=O)Cn2cnc3sc(C)c(S(=O)(=O)N4CCN(C)CC4)c3c2=O)c1`, the inhibition was -9.02%.
`COc1ccc([C@H]2CC(=O)C=C(c3ccc(CO)cc3)C2)cc1` gave an inhibition of 29.6%.
`COc1ccc(Nc2cc(Sc3ccc(OC)cc3)ncn2)cc1` was tested, and the inhibition was 55.7% (active).
`Cc1ccn2c(=O)c(C(=O)NCCC3=CCCCC3)c(O)nc2c1` gave an inhibition of -7.12%.
Compound `O=C(OCc1nnc(-c2ccccc2)o1)c1cc(=O)[nH]c2ccccc12` has an inhibition of -5.82%.
In the case of `O=C(c1cc2cc(F)ccc2[nH]1)N1CCN(c2ccc(F)cc2)CC1`, the inhibition was 71.3% (active).
`CN(Cc1ccc(F)cc1)C(=O)COc1ccc2ccccc2c1` was tested, and the inhibition was 93.1% (active).
For `O=C(CC(c1ccccc1)c1ccccc1)NCC(O)c1ccc([N+](=O)[O-])cc1` (stereo not drawn), the inhibition was 68.3% (active).
In the case of `CCC(C)(C)NC(=O)c1cc([N+](=O)[O-])ccc1N1CCCCC1`, the inhibition was 79.2% (active).
`O=C(CN1CCN(S(=O)(=O)c2ccc(Cl)s2)CC1)NCc1ccc(Cl)cc1` showed an inhibition of 15.5%.
Work on `CC(=O)c1nn(-c2cccc(Br)c2)cc1C(=O)c1cccc2ccccc12` yielded an inhibition of 12%.
In the case of `Brc1ccc(/C=N/N2CCN(C3c4ccccc4-c4ccccc43)CC2)s1`, the inhibition was 6.47%.
With `COc1ccc(-c2nc3c(s2)CCc2onc(-c4ccc(OC)cc4)c2-3)cc1` the inhibition was -3.33%.
In the case of `COc1ccc(-n2c(Cc3cccn3C)nnc2SCC(=O)Nc2cc(C)cc(C)c2)cc1`, the inhibition was 49.5% (active).
Work on `COc1ccc(N2CCN(Cc3ccc(Br)s3)CC2)cc1` yielded an inhibition of -1.05%.
Compound `O=C1NC(Cc2ccccc2)c2nc3ccc(Br)cc3c(=O)n2-c2cc3ccccc3cc21` (stereo not drawn) has an inhibition of 37.7%.
In the case of `CC[C@@H]1Cc2cc(O)ccc2C2=C1c1ccc(O)cc1C[C@H]2CC`, the inhibition was 49.4% (active).
Work on `CCOc1cc(-c2conc2N)cc(OCC)c1OCC` yielded an inhibition of 7.1%.
`CCc1ccccc1NC(=S)Nc1cc(OC)c(NC(=O)C(C)C)cc1OC` was tested, and the inhibition was -4.78%.
Compound `Cc1cc(C)c(C#N)c(SCc2ccc3c(c2)OCO3)n1` has an inhibition of -1.67%.
`O=C(/C=C/c1ccc(OCc2c(F)cccc2Cl)cc1)N1CCOCC1` was tested, and the inhibition was 7.94%.
With `O=C(NCc1ccc(F)cc1)c1cc(C2CCCCN2C(=O)C2CCCCC2)on1` (stereo not drawn) the inhibition was 13.6%.
In the case of `COc1cccc(-c2cc(C(=O)N3CCN(c4ccccc4OC)CC3)no2)c1`, the inhibition was 56.8% (active).
For `O=C(COc1ccc2ccccc2c1)N1CCN(C(=O)c2cccs2)CC1`, the inhibition was 79.7% (active).
For `COc1ccc(NC2CC(=O)N(C)C2=O)cc1` (stereo not drawn), the inhibition was -2.09%.
In the case of `Cc1cccc(-n2c(O)c(C=Nc3ccccc3N)c(=O)[nH]c2=O)c1`, the inhibition was 95.3% (active).
With `COCCCN(C(=O)Cn1ncc2c(=O)oc3ccc(C)cc3c21)C(C)c1ccncc1` (stereo not drawn) the inhibition was -3.25%.
`CO[C@@H]1CN(C)C(=O)c2cc(NC(=O)C3CC3)ccc2OC[C@H](C)N(C(=O)CN2CCOCC2)C[C@@H]1C` showed an inhibition of -1.87%.
Work on `CCOc1ccc(CCN2C(=S)N([C@@H](CC(C)C)CN3CCC[C@@H]3CN3C(=S)NC[C@@H]3Cc3ccc(O)cc3)C[C@@H]2CC(C)C)cc1` yielded an inhibition of 17.1%.
`Cc1nnc(SC(C)C(=O)c2c[nH]c3ccccc23)n1C1CC1` (stereo not drawn) showed an inhibition of -6.27%.
`O=C1C=C(c2cccc(Br)c2)C[C@@H](c2ccc(F)cc2)C1` was tested, and the inhibition was 36.7%.
`CC(CNS(=O)(=O)c1ccc(Br)cc1)CN(C)C` (stereo not drawn) was tested, and the inhibition was 0.0488%.
Compound `COc1ccc(C(=O)NC2CCN(C(=O)Nc3ccc(F)cc3)CC2)cc1` has an inhibition of -4.2%.
With `COc1ccccc1CCNC(=O)C1CCN(C(=O)/C=C/c2ccccc2)CC1` the inhibition was 86.2% (active).
`CCCn1nc(C(=O)N2CCCc3ccccc32)c2ccccc2c1=O` showed an inhibition of 14.1%.
Compound `C=CCNc1nc(N)c(C(=C(C#N)C#N)c2ccccc2)s1` has an inhibition of -6.63%.
`CC(=O)CCS(=O)(=O)c1ccc(C)c(C)c1` gave an inhibition of -7.62%.
With `Cc1nc(C(F)(F)F)ccc1C(=O)N1CCC1(C)C(=O)NS(=O)(=O)c1ccc(F)cc1F` (stereo not drawn) the inhibition was 3.24%.
`CCCc1[nH]nc2c1C(c1ccc(Br)s1)C(C#N)=C(N)O2` (stereo not drawn) gave an inhibition of -18.9%.
In the case of `COc1ccc(/C=N/N=C/c2c[nH]c(=O)c(C#N)c2Nc2ccccc2)cc1`, the inhibition was 90.2% (active).
Compound `CCOC(=O)C(C)Oc1cccc2c(=O)n(CC(=O)N3CCc4ccccc43)ccc12` (stereo not drawn) has an inhibition of 11.2%.
`COc1ccc(-c2nnn(Cc3nc(N)nc(N4CCCCC4)n3)n2)cc1` gave an inhibition of 5.05%.
With `CC(C)(C)c1cc(CN2CCN(CCC#N)CC2)cc(C(C)(C)C)c1O` the inhibition was 1.34%.
For `CCOc1cc(-c2noc(CCC(=O)N3CCOCC3)n2)ccc1OC`, the inhibition was -2.72%.
For `Cc1ccc(OCC(=O)N2CCN(S(=O)(=O)c3ccc(Cl)s3)CC2)cc1C`, the inhibition was 90% (active).
With `CCCCC(=O)N(C)c1c(CC)nc2c(OCc3ccc(Cl)cc3Cl)cccn12` the inhibition was 42.4% (active).
`COC(=O)[C@]12CCCCC=C1N(Cc1ccco1)C(=O)[C@H](CC(=O)NCC1CCCCC1)C2` was tested, and the inhibition was -6.57%.
Work on `COc1ccc(N(C(=O)c2snc(C(N)=O)c2N)C(C(=O)NC2CCCC2)c2ccc(C)o2)c(OC)c1` (stereo not drawn) yielded an inhibition of 34.7%.
`COc1ccc(CN2C(=O)CN=C2Nc2ccc(C)cc2C)cc1` showed an inhibition of -8.98%.
`COC(=O)[C@]12CCCCC=C1N(Cc1ccc3c(c1)OCO3)C(=O)[C@H](CC(=O)NCc1cccs1)C2` showed an inhibition of 0.7%.
With `O=C(Nc1ccc2c(c1)OCO2)C1CC(c2c(F)cccc2Cl)=NO1` (stereo not drawn) the inhibition was 0.962%.
For `COc1ccc(/C=C/C(=O)NC(=S)N2CCCC(C(N)=O)C2)cc1` (stereo not drawn), the inhibition was -8.77%.
Work on `Cc1ccc(NC(=O)C2CC(=O)N(c3ccc4c(c3)OCCO4)C2)cc1S(=O)(=O)N1CCCCCC1` (stereo not drawn) yielded an inhibition of 14.6%.
Compound `Cn1c(CC2Sc3ccccc3NC2=O)nnc1SCC(=O)c1ccc(Cl)cc1` (stereo not drawn) has an inhibition of 3.76%.
For `CCOc1ccc(C(=O)N(Cc2ccc(N(C)C)cc2)C2CCS(=O)(=O)C2)cc1` (stereo not drawn), the inhibition was 7.56%.
With `CCOc1ccc(CN(Cc2ccco2)S(=O)(=O)c2ccc(-n3cnnn3)c(OC)c2)cc1` the inhibition was 50.9% (active).
`Cc1ccc(S(=O)(=O)NCC(=O)N(CC(=O)NC2CCCCC2)Cc2ccco2)cc1` showed an inhibition of -11.2%.
`CCOc1ccccc1N1CCN(C(=O)c2ccc3[nH]c(C)c(C)c3c2)CC1` gave an inhibition of 18.2%.
`Cc1ccc2c(C)c(C(=O)N3CCN(c4ccncc4)CC3)oc2c1C` was tested, and the inhibition was 1.76%.
Work on `CSc1ncnc2c1ncn2CCCNCc1cccs1` yielded an inhibition of -4.51%.
`COc1ccc(N(CC(=O)NCCSCc2cccc(Cl)c2)S(C)(=O)=O)cc1` showed an inhibition of -2.19%.
`O=C(c1ccc(-n2cnnn2)cc1)N1CCN(C(c2ccccc2)c2ccccc2)CC1` was tested, and the inhibition was 79% (active).
In the case of `CCC(C(=O)OC)n1cnc2c(oc3ccccc32)c1=O` (stereo not drawn), the inhibition was 3.69%.
With `CCOC(=O)/C(=N\Nc1ccccc1Cl)N(C)C1CCS(=O)(=O)C1` (stereo not drawn) the inhibition was 1.11%.
`O=C(O/N=C(/c1ccccc1)c1ccncc1)c1ccccc1[N+](=O)[O-]` was tested, and the inhibition was -3.57%.
